# Measured values: PubChem BioAssay (NCI)
# About 83,000 compounds went through this panel and 20% of them were active in at least one assay; those are over-represented in the sample as a whole.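 Compound tested at a single concentration for 48 hours in 96-well plates; a percent growth value below 10 was scored as active.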 Values without a mark were called inactive. Activity calls are given as the source filed them.
# Tested on: MDA-MB-468 breast
# Test: NCI-60 one-dose screen, 48 h (100 = growth as untreated, 0 = no growth, -100 = all killed)
# Conditions: 10 µM unless noted
row,Structure (SMILES),growth
1,O=C(O)c1ccc(-n2cc(/C=N/Nc3ccccc3)c(-c3ccc(F)cc3F)n2)cc1,89.3%
2,COc1cc(-c2nccc3[nH]c(-c4cccc5[nH]ccc45)nc23)cc(OC)c1OC,-26.1% (active)
3,COc1ccc(Cl)c([N+](=O)[O-])c1,99.9%
4,O=C(O)c1ccc(Br)nc1,88.6%
